# In PubChem BioAssay AID2013 (Sanford-Burnham Center for Chemical Genomics, 2009):
# Several values for one entry are separate records, joined by “and”; a condition that tells them apart may be missing. Equal entries are not always repeated. The whole screen tested about 290,000 compounds, of which about 370 (0.13%) were called active. Shown is part of a subset that was picked to be rich in actives. Entries with a potency or affinity are not part of this list. Unmarked numbers belong to inactive results.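 The calls were made as follows: active = spots per cell inhibited over 60%, with over 100 cells counted and total cytoplasm intensity under 500,000; inconclusive = wells with under 100 cells, flagged as likely toxic; inactive = the rest.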
# Molecular target: G-protein coupled receptor 55 (Homo sapiens) (UniProt Q9Y2T6)
# Sequence (Q9Y2T6 whole entry, looked up): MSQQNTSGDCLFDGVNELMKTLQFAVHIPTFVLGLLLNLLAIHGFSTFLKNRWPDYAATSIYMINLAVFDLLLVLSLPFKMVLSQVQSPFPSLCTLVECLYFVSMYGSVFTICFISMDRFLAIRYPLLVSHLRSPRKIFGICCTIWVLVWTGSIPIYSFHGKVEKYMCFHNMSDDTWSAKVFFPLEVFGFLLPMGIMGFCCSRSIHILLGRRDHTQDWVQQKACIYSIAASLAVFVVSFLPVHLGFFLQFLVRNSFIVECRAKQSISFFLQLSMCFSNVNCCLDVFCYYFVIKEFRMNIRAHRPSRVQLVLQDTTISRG
# Experiment: GPR55 antagonists blocking LPI-driven arrestin recruitment, primary screen, imaging, U2OS, beta-arrestin-GFP, LPI agonist (AID 2013);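 also: U2OS cells stably carrying GPR55 and arrestin-GFP stimulated by 5 µM LPI near EC80; imaged beta-arrestin-GFP aggregate spots per cell after agonist stimulation; plate controls were LPI-stimulated DMSO wells for no effect and DMSO wells without LPI for full effect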
# Settings: U2OS GPR55 beta-arrestin-GFP translocation imaging, LPI antagonism; at 10 µM; hits give high values
row,SMILES,inhibition
1,CCN(Cc1cn2cccnc2n1)C1CCCCC1,87.7% (active)
2,CCN(CC)S(=O)(=O)c1ccc(NCC2COc3ccccc3O2)c([N+](=O)[O-])c1 (centres undefined),8.6%
3,COc1ccc(C2=NN(c3ccccc3)C(=O)/C2=C\c2ccc(O)c(OC)c2)cc1,-6.3%
4,Cc1ccc(NC(=S)N(CCCN2CCOCC2)Cc2ccccn2)cc1,9.5%
5,O=C(Oc1ccc(N2C(=O)C3C4CCC(C4)C3C2=O)cc1)c1ccco1 (centres undefined),15.6%
6,O=C(CC(=O)NCc1ccc(Cl)cc1)NCc1ccc(Cl)cc1,1.9%
7,CCCCN(CC)C(=O)CSc1nc2c(sc(=S)n2-c2ccc(OCC)cc2)c(=O)[nH]1,6.8%
8,CCOC(=O)CSc1nc2c(sc(=S)n2-c2ccc(OCC)cc2)c(=O)[nH]1,-5.3%
9,CCCS(=O)(=O)N1CCCC(C(=O)Oc2ccc(C)c(C)c2)C1 (centres undefined),-6.5%
10,N#C/C(=C\c1ccc(N2CCOCC2)o1)C(=O)Nc1ccc(O)cc1,-2.9%
11,Clc1ccccc1OCCn1ccnc1,1.9%
12,CCOC(=O)c1cnc2c(c(C)nn2C)c1Oc1cc(Cl)cc(Cl)c1,-4.2%
13,COc1ccc(C2CC(c3ccc(F)cc3)=NN2c2ccccc2)cc1OC (centres undefined),1.5%
14,Cc1ccccc1Cn1c(=N)n(CC(=O)c2ccc([N+](=O)[O-])cc2)c2ccccc21,11%
15,CC(=O)N1CCc2cc(Br)cc(S(=O)(=O)NCCN3CCCCC3C)c21 (centres undefined),10.5%
16,NCC(O)COCCC12CC3CC(CC(C3)C1)C2 (centres undefined),5.8%
17,Cc1ccc(-c2cc(C(=O)Nc3ccc(S(=O)(=O)Nc4onc(C)c4C)cc3)c3ccccc3n2)cc1,-14.3%
18,CCOc1ccccc1CNC(=O)CCCn1ncn2c(cc3occc32)c1=O,-7.1%
19,O=C1CC(N2CCN(c3ccccn3)CC2)C(=O)N1c1ccc(Cl)cc1 (centres undefined),-0.1%
20,CCCNC(=O)NC(=O)CSc1nncs1,1.8%
21,Cc1ccc(N/N=C(\C#N)C(=N)N2CCOCC2)cc1,86.4% (active)
22,CN(C)S(=O)(=O)NCCNC(=O)c1cc(OCC(F)(F)F)ccc1OCC(F)(F)F,-3.8%
23,CCN1C(=O)N(CC)C(O)(c2ccccc2)C1(O)c1ccccc1 (centres undefined),14.2%
24,N=C1SCC(=O)N1c1ncc(Cc2ccc(F)cc2)s1,12.6%

row,SMILES,inhibition
1,S=c1[nH]nc(CSCc2ccccc2Cl)n1-c1ccccc1,1%
2,Cc1cc(NS(=O)(=O)c2ccc(NC(=O)C(C)Oc3ccc(C(C)C)cc3)cc2)no1 (centres undefined),-4.7%
3,O=C(NCc1ccccn1)c1ccc2nc(C3CCCCC3)oc2c1,-4.5%
4,Cc1ccnc2c(N3C(=O)C4C5c6ccccc6C(c6ccccc65)C4C3=O)cccc12 (centres undefined),13.1%
5,O=C(c1ccc(O)cc1)c1ccc(C(=O)c2ccc(O)cc2)cc1,9.7% and -6%
6,CC(C)N1CCC(N2CCN(Cc3ccc(-c4ccc(Cl)cc4)o3)CC2CCO)CC1 (centres undefined),0.6%
7,COCCn1c(SCC(=O)NC2CCCC2)nnc1-c1ccncc1,1.6%
8,O=C(c1cccc(C(F)(F)F)c1)N1CCN(S(=O)(=O)c2ccc(Cl)s2)CC1,9.8%
9,O=C(NC(=S)NCCC1=CCCCC1)c1ccccc1Br,74.9% (active)
10,COc1cccc(Nc2cc(C)c3ccccc3n2)c1,6.5%
11,O=C(NCC(=O)N(c1ccccc1)C(C(=O)NCC1CCCO1)c1ccccc1)c1ccco1 (centres undefined),-16.3%
12,COC(CNC(=O)c1ccc(CS(=O)(=O)c2ccc(Br)cc2)o1)OC,-14.8%
13,COc1ccc(-c2c3c(=O)n(C)c(=O)n(C)c3cn2-c2cc(OC)ccc2OC)cc1,11.5%
14,Cc1cc(C)c2nc(-c3ccccn3)cc(C(=O)Nc3cc(C)on3)c2c1,1.5%
15,COC(=O)c1cc2n3ccccc3c(C)c(-c3ccccc3)c-2c1C(=O)OC,6.5%
16,C/C(CC(=O)N1CCN(C=O)CC1)=N\NC(=O)c1cc2ccccc2cc1O,5.8%
17,COc1ccc(NC(=S)N(CCCN2CCOCC2)Cc2ccccn2)cc1,-18.2%
18,CSc1nsc(SC)c1NC(=O)N1CCCCC1,3.9%
19,Cc1[nH]c2ccccc2c1C(=O)C(=O)N1CCN(C)CC1,8.2%
20,O=C(CO/N=C1\CCCc2nonc21)Nc1ccccc1Cl,0.5%
21,Cc1c(N=Cc2c(O)n(C)c(=O)c3ccccc23)c(=O)n(-c2ccccc2)n1C,1.5%
22,O=C(CC12CC3CC(CC(C3)C1)C2)NC(Cc1ccccc1)C(=O)O (centres undefined),10.7%
23,c1ccc(CNc2nc(NCc3ccccc3)c3ccccc3n2)cc1,72% (active)
24,CCOC(=O)c1cc2c(=O)n3ccccc3nc2n(Cc2ccccc2Cl)c1=N,38.5%

row,SMILES,inhibition
1,Cc1nnc(SCC2=C(C(=O)O)N3C(=O)C(NC(=O)C(C)n4nc(C(F)(F)F)cc4C)C3SC2)s1 (centres undefined),0.4%
2,c1ccc(-c2ccccc2-c2nc(-c3ccncc3)no2)cc1,41.2%
3,COC(=O)c1c(NC(NC(=O)CC(C)C)C(Cl)(Cl)Cl)sc2c1CCC2 (centres undefined),60%
4,O=C(NCc1ccccc1Cl)c1ccc2c(c1)SC1=NS(=O)(=O)CCN12,-9.3%
5,Cc1cc(SCc2ccc(Br)cc2)nc(=O)[nH]1,-5.2%
6,CCOc1ccccc1NC(=O)NC1(C(=O)NCc2cccnc2)CCCCC1,3.3%
7,O=S1(=O)CC=C(CSC(=S)NC2CCS(=O)(=O)C2)C1 (centres undefined),71.8% (active)
8,CCOC(=O)c1c(N)sc(N)c1C(=O)OCC,6.2%
9,CCOC(=O)c1c(C)[nH]c(C)c1S(=O)(=O)NCCN1CCN(c2cc(Cl)ccc2C)CC1,11.1%
10,COC(=O)C1=C(N)Oc2c(oc(CO)cc2=O)C1c1ccc(F)cc1 (centres undefined),6%
11,COc1cc(NS(=O)(=O)c2ccc(Nc3nc(-c4cccc([N+](=O)[O-])c4)cs3)cc2)nc(OC)n1,0.2%
12,CCOC(=O)c1c(CN(C)C)n(-c2ccc(C)cc2)c2cc(Br)c(O)cc12,-0.7%
13,CC(C(=O)Nc1ccccc1)C(=O)Nc1ccccc1,-4.5%
14,O=C(NCc1ccc2c(c1)OCO2)Nc1ccc(Cl)cc1,-2.2%
15,CCC(=O)N1c2ccc(S(=O)(=O)NCCc3ccc(OC)c(OC)c3)cc2CC1C (centres undefined),-31.8%
16,Cc1cc2c3c(c1)C1(SCC(=O)N1c1ccc(F)cc1)C(=O)N3C(C)(C)CC2C (centres undefined),26.5%
17,CCOc1ccc(/C=N/n2c(-c3ccccc3)n[nH]c2=S)cc1,-1.8%
18,CCCCn1c(CCC(=O)O)nc2c1c(=O)[nH]c(=O)n2CCC,-0.5%
19,Cc1cccn2c(=O)c(/C=C(\C#N)S(=O)(=O)c3ccccc3)c(N3CCN(Cc4ccccc4)CC3)nc12,22.8%
20,O=C(O)CN=C(NS(=O)(=O)c1ccccc1)c1ccccc1,3.6%
21,CCOc1cc(-c2noc(CCC(=O)NCC3CCCO3)n2)ccc1OC (centres undefined),0%
22,C=C(C)CNC(=S)NNC(=O)CCn1c2ccccc2c2ccccc21,-10.4%
23,Cc1ccc(CC(=O)N2CCN(c3ccccn3)CC2)cc1,1.5%
24,O=C(NC1CCCCC1)Sc1ccc(Cl)cc1,-6%

row,SMILES,inhibition
1,CC(C)(C)n1nnnc1C(c1cccs1)N(Cc1cccnc1)Cc1ccco1 (centres undefined),57.6%
2,Cc1c(CCOC(=O)c2ccccc2)sc[n+]1CC(=O)c1ccc(Br)cc1,-14%
3,CN(C)CCCN(C(=O)CCc1ccccc1)c1nc2ccc(Br)cc2s1,44.7%
4,COc1cccc(NC(=O)COC(=O)C2C3CC4OC(=O)C2C4C3)c1 (centres undefined),2.1%
5,COc1ccc(C2c3c(-c4ccccc4O)n[nH]c3C(=O)N2Cc2ccco2)cc1OC (centres undefined),-6.4%
6,COc1ccc(-c2sc(Nc3ccccc3)n[n+]2C)c(C)c1C,-7%
7,CC(=O)NC1=NN(C(C)=O)C2(S1)C(=O)N(C(C)=O)c1ccc(C)cc12 (centres undefined),7.7%
8,CC(C)(C)c1csc(NC(=O)CSc2nc3ccccc3c(=O)[nH]2)n1,-12.6%
9,CCc1ccc(CN2CCCC(C(=O)N3CCCCC3)C2)cc1 (centres undefined),12%
10,CN1C(=O)/C(=C\c2cc(N=Nc3ccccc3)ccc2O)SC1=S,19.5%
11,O=c1c2ccccc2nc(-c2ccccc2)n1CCCN1CCOCC1,-6.4%
12,Cc1cc(C)n(/C(=C\N(C)C)C(=O)c2ccc(Cl)cc2)n1,6.9%
13,N#Cc1c(N)nc2c(c1-c1ccccc1)CCCC2,14.6%
14,C=CCN(C(=O)CNC(=O)c1ccco1)C(C(=O)NC1CCCCC1)c1ccc(OC)cc1 (centres undefined),-13.5%
15,COC(=O)c1cc(NC(=O)Cc2ccc(OC)c(OC)c2)cc(C(=O)OC)c1,11%
16,CC(O)CNc1cnccn1 (centres undefined),14.2%
17,COc1ccc(NC(C)=O)cc1NC(=O)CN1CCN(C2c3ccccc3-c3ccccc32)CC1,100% (active)
18,CCC1(C)CC(=O)N(c2ccc(F)c(Cl)c2)C(=O)C1,0.3%
19,Cc1ccccc1Nc1nc(NCc2ccco2)c2ccccc2n1,54.3%
20,CCCC(=O)NC(c1ccccc1Cl)c1ccc2cccnc2c1O (centres undefined),11.4%
21,Cc1cc(/C=C2\SC(=O)N(C)C2=O)c(C)n1-c1ccc(S(N)(=O)=O)cc1,5%
22,O=C1/C(=C\c2ccc(O)c(O)c2)C(c2ccccc2)=NN1c1ccccc1,-3.8%
